Laboratory results published in PubChem BioAssay (NCATS).
Results filed as inconclusive are left out. Unmarked numbers belong to inactive results. The source made the active and inactive calls. Calls follow the shape of the dose curve; as a rule, active = well fitted cell-killing curve with a large enough effect; inconclusive = small, poorly fitted or top-dose-only effect, or effect the other way; inactive = no such curve, though single readings can be large or run the other way.

Experiment: Viability qHTS for spleen associated tyrosine kinase inhibitor (SYKi) drug resistant MV4-11 cells (AID 1963824); also: nearly all actives have a fitted effect of over 35% in size
Conditions: SYKi-resistant MV4-11 viability, CellTiter-Glo, 72 h; series mostly up to 45 µM; viability, % of control: at the top concentration
Procedure, shortened: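 CellTiter-Glo luminescence, read 10 min after reagent addition, reports viability after a 72 hr compound exposure. Cells are an MV4-11 line made resistant to SYK inhibition, seeded at 500 per well onto compound-containing plates.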
Potency is read from the fitted curve at half-maximal effect.

Compound | Potency | viability, % of control
CC(C)C[C@H](NC(=O)CNC(=O)OCc1ccccc1)C(=O)N[C@@H](Cc1ccccc1)C(=O)CCl | 8.2 µM (active) | 
O=C(c1ccc2nccnc2c1)N1CCCCC1 |  | 9.64%
C[C@@H]1O[C@@H](O[C@H]2[C@H](OC(=O)[C@]34CCC(C)(C)C[C@H]3C3=CCC5[C@@]6(C)C[C@H](O)[C@H](O[C@@H]7O[C@H](CO)[C@@H](O)[C@H](O)[C@H]7O)[C@](CO)(C(=O)O)C6CC[C@@]5(C)[C@]3(C)C[C@H]4O)OC[C@H](O)[C@@H]2O)[C@H](O)[C@H](O)[C@H]1O[C@@H]1OC[C@@H](O)[C@H](O[C@@H]2OC[C@](O)(CO)[C@H]2O)[C@H]1O (stereo partly drawn) | 0.776 µM (active) | 
COC(=O)CC1CC(c2ccc(O)cc2)=NO1 (stereo not drawn) |  | 85.3%
CC(=O)N[C@@H](C(=O)O[C@H]1CCC(C)(C)[C@@H]2CCC3=C(COC3=O)[C@@]12C)C(C)C |  | 74.2%
C[C@@H]1O[C@@H](O[C@H]2[C@H](O[C@H]3CO[C@@H](O[C@H]4CC[C@@]5(C)C(CC[C@]6(C)C5CC[C@]57OC[C@@]8(CC[C@](C)(CO)CC85)[C@H](O)C[C@]76C)C4(C)C)[C@H](O[C@@H]4O[C@H](CO)[C@@H](O)[C@H](O)[C@H]4O)[C@H]3O)O[C@H](CO)[C@@H](O)[C@@H]2O)[C@H](O)[C@H](O)[C@H]1O (stereo partly drawn) |  | 95% [at 9.25 µM]
CCCCCCCCCCCCOCCOCCOCCOCCOCCOCCOCCOCCOCCO | 5.96 µM (active) | 
COc1cc(/C=C/c2cc(O)cc(O[C@@H]3O[C@H](CO)[C@@H](O)[C@H](O)[C@H]3O)c2)ccc1O |  | 65.7% [at 17.3 µM]
